HepG2 viability – qHTS for Inhibitors of TGF-b: Cytotox Counterscreen; HepG2 CAGA-GFP viability, ATP luminescence, 18 h; Potency, µM (series often up to 46.1 µM), inactives show at the top dose activity change, negative = cytotoxicity, hits mostly cytotoxic; 0.76% of 410,000 active
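HepG2 CAGA-GFP cells (1000/well, DMEM with 1% FBS) received compound, then TGF-beta at 500 pg/mL final, and were incubated 18 hours at 37 degrees C. Viability was read by CellTiter-Glo luminescence. Media-only wells were set as complete cell-killing and DMSO as no toxicity.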
ATXN2 expr inh – Primary qHTS for Inhibitors of ATXN expression. HEK-293 ATXN2-luciferase reporter, luminescence, 24 h. Potency, µM (series often up to 57 µM), for the others: top-dose activity change, negative = inhibition, usual class: inhibitors. 0.72% of 360,000 active. AID 1745845, 2022; also: % is scaled to controls: 0 for no effect and ±100 for the full control effect; nearly all actives have a fitted effect of over 55% in size
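qHTS (up to 57 uM final) was run with 24 h compound exposure of reporter cells at 37 °C. Each well was multiplexed: SteadyGlo luminescence measured ATXN2-luciferase expression after a fluorogenic Gly-Phe-AFC viability readout (25 uM final).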
TGFb SMAD3 inh – qHTS for Inhibitors of TGF-b; HepG2 CAGA-GFP TGF-b/SMAD3 reporter, GFP fluorescence, 18 h; TGF-beta stimulated, 500 pg/mL final; Potency, µM (titrated, usually from 46.1 µM), for the others: at the top dose activity, negative = inhibition, hits mostly inhibitors; 1.2% of 410,000 active; also: % is scaled to controls: 0 for no effect and ±100 for the full control effect; nearly all actives have a fitted effect of over 65% in size
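Smad-responsive CAGA-GFP expression was quantified in HEPG2 cells exposed to compounds and 500 pg/mL final TGF-beta for 18 h at 37 degrees C; unstimulated wells defined full inhibition.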
DT40 TDP1 no CPT – qHTS for Inhibitors of human tyrosyl-DNA phosphodiesterase 1 (TDP1): qHTS in cells in absence of CPT | Potency, µM (titrated, usually from 46.2 µM), inactives show at the highest dose activity change, negative = growth inhibition, most hits filed as inhibitors | DT40 Tdp1-/- hTDP1 cells, no CPT, ATP luminescence, 48 h | 15% of 420,000 active; also: % is scaled to controls: 0 for no effect and ±100 for the full control effect; nearly all actives have a fitted effect of over 55% in size
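Readout: luminescence from CellTiter-Glo after 30 min in the dark at RT. Cells: DT40 Tdp1-/- with stable hTDP1, 400/well. Exposure: compounds alone, ≥48 hr, 37 °C.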
ATXN viability – Viability Counterscreen for Primary qHTS for Inhibitors of ATXN expression; S2 cells (HEK-293 line with an ATXN2-luciferase reporter) viability, CellTiter-Fluor protease fluorescence, 24 h; Potency, µM (titrated, usually from 56.7 µM), hits mostly cytotoxic; 0.49% of 400,000 active; also: nearly all actives have a fitted effect of over 40% in size
DT40 TDP1 CPT – qHTS for Inhibitors of human tyrosyl-DNA phosphodiesterase 1 (TDP1): qHTS in cells in presence of CPT; Potency, µM (top dose mostly 46.2 µM), for the others: top-dose activity change, negative = growth inhibition, hits mostly inhibitors; chicken DT40 Tdp1-/-;hTDP1 cells + 20 nM CPT, ATP luminescence, 48 h; 12% of 420,000 active; also: % is scaled to controls: 0 for no effect and ±100 for the full control effect; nearly all actives have a fitted effect of over 55% in size
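Chicken DT40 Tdp1-/- cells stably complemented with human TDP1 were seeded at 400 cells/well in medium containing 20 nM camptothecin, exposed to pin-transferred compounds, and grown at 37 °C for at least 48 hr. Viability was read as ATP luminescence.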
Numbers without * were called inactive; i = inactive; ? = inconclusive; . = no result given. The list is not random: actives were taken first. Their share in the collection is about 17%. Calls follow the shape of the dose curve; as a rule, active = well fitted curve in the direction sought with a large enough effect; inconclusive = small, poorly fitted or top-dose-only effect, or another doubt; inactive = no such curve, though single readings can be large; an effect the other way counts as inactive or inconclusive. Potency is read from the fitted curve at half-maximal effect.

SMILES	HepG2 viability	ATXN2 expr inh	TGFb SMAD3 inh	DT40 TDP1 no CPT	ATXN viability	DT40 TDP1 CPT
Cc1noc(-c2ccc(NCc3ccccc3)c([N+](=O)[O-])c2)n1	-5.6%	7.7%	-10.1%	?	i	18.4µM*
COc1ccccc1-c1nc(-c2ccccn2)no1	-100.1%	?	5.9%	13µM*	i	13µM*
Cc1ccc(-n2ncc3c(NCCCN(C)C)ncnc32)cc1Cl	12.6µM*	?	?	?	.	?
Cc1cccc(CCNC(=O)c2nc(-c3ccc(Cl)cc3)n3c2CCCCC3)c1	2.4%	-38.7%	?	9.2µM*	?	10.3µM*
C#CCOCCOCCOCCNc1nc(N2CCN(C(=O)CCCCCCCCCCNC(=O)[C@H](CCCCN)n3cc(CCO)nn3)CC2)nc(N2CCN(C(=O)CCCCCCCCCCNC(=O)[C@H](CCCN=C(N)N)n3cc(C[C@@H](C)CC)nn3)CC2)n1	-109.1%	20µM*	?	?	17.8µM*	?
CCCCCCCCN1C(=O)[C@H](CC(=O)NCC2CCCCC2)C[C@@]2(C(=O)OCC)CCC=C12	.	.	.	18.4µM*	.	16.4µM*
COc1ccccc1N1CCN(C(=O)c2oc3cc(C)cc(C)c3c2C)CC1	-44.3%	-15.0%	?	25.9µM*	i	?
Brc1ccc(-c2csc(N/N=C/c3ccco3)n2)cc1	3.3%	11.9%	-2.5%	10.3µM*	i	?
CSc1ccc(/C=N/N(C)S(=O)(=O)c2ccc(C)cc2)cc1	-2.1%	-26.2%	0.0%	7.31µM*	i	?
COC(=O)CC(=O)CSc1nc2cc(C(=O)NC(C)C)ccc2c(=O)n1CCc1ccccc1	-5.4%	-25.1%	-25.7%	23.1µM*	?	?
CCOC(=O)C(Cc1ccccc1)(Cc1ccccc1)C(C)=O	-1.0%	5.6%	-1.5%	-21.0%	i	1.5%
N=c1c(S(=O)(=O)c2ccccc2)cc2c(=O)n3ccccc3nc2n1CC1CCCO1 (stereo not given)	8.6%	-15.9%	18.8%	?	i	?
NC(=NCCc1ccc(Cl)cc1)NS(=O)(=O)c1ccccc1	11.0%	-15.3%	0.7%	-23.7%	i	?
COc1ccc(-c2cccc(C3CC=CC4C3C(=O)N(Cc3ccccc3)C4c3ccc(OC)c(Cl)c3)c2)cc1 (stereo not given)	-9.3%	10.5%	-6.3%	13µM*	i	20.6µM*
Cc1ccc(NC(=O)Cn2c(=O)c3cccn3c3ccccc32)c(Cl)c1	-14.6%	-25.3%	4.5%	-10.9%	i	?
Fc1cccc(/C=N/Nc2ccc(Cl)nn2)c1	-3.8%	32.7%	-13.1%	-10.6%	i	-19.8%
CCN(C(=O)COC(=O)C1CCN(S(=O)(=O)c2c(Cl)cccc2Cl)CC1)C1CCCCC1	-13.1%	-3.3%	5.5%	-21.3%	i	-22.1%
COc1ccccc1-n1c(=O)oc2ccc(Cl)cc2c1=O	-15.8%	-26.3%	?	16.4µM*	?	?
O=C(c1ccc(N2C(=O)C3C4c5ccccc5C(c5ccccc54)C3C2=O)cc1)N1CCOCC1 (stereo not given)	-2.1%	0.1%	15.6%	-18.8%	i	2.1%
CC(=O)Nc1cccc(NC(=O)CN2C(=O)CCSc3ccccc32)c1	-2.8%	4.4%	24.5%	.	i	.
Clc1cccc(Cl)c1C[n+]1ccc2ccccc2c1	-19.0%	.	-42.7%	1.46µM*	i	1.64µM*
COc1ccc(Cl)cc1C(=O)N(Cc1nc(-c2cccc(C)c2)no1)C(C)C	-21.9%	?	?	6.51µM*	?	6.51µM*
COC(=O)c1ccc(NC(=O)Cn2c(-c3nonc3N)nc3ccccc32)cc1	3.9%	-12.4%	-2.5%	-13.1%	?	?
O=C(c1ccc(CS(=O)Cc2ccc(Cl)cc2)o1)N1CCN(c2ccccn2)CC1 (stereo not given)	-11.9%	-28.0%	-8.2%	?	i	?

Compound activity: PubChem BioAssay, National Center for Advancing Translational Sciences (NCATS)
